# From PubChem BioAssay (NCI)
# About 83,000 compounds went through this panel and 20% of them were active in at least one assay; those are over-represented in the sample as a whole.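 Each cell line was grown in a 96-well plate and treated with one concentration of compound for 48 hours. Values below 10 were considered active.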 Activity calls are given as the source filed them.
# System: SK-MEL-2 melanoma
# Test: NCI-60 one-dose screen, 48 h (100 = growth as untreated, 0 = no growth, -100 = all killed)
# Conditions: 10 µM unless noted
row,SMILES,growth
1,CC(C)(CNC1CCCCC1)OC(=O)c1ccccc1,116% (inactive)
2,COC(=O)c1ccc2[nH]c(O)c(C(=Nc3ccc(N(C)C(=O)CN4CCN(C)CC4)cc3)c3ccc4c(c3)OCO4)c2c1,-36.7% (active)
3,O=C(/C=C\c1ccc(NCc2ccc(C(=O)O)cc2)cc1)CCl,97% (inactive)
4,CCCCCCC(C)N(CC(C)(C)O)C(=O)c1ccc([N+](=O)[O-])cc1 (stereo not drawn),89.7% (inactive)
5,C=CN(C)S(C)(=O)=O,-8.09% (active)
6,CCCCCCC(C(=O)OCC)(C(=O)OCC)C1CCCCCC1,114% (inactive)
7,CCOC(=O)NC1=NCC(C)(C)S1,102% (inactive)
8,Cc1ccc2c(c1)C(=O)CCS2,119% (inactive)
9,S=C(N/N=C/c1cc(Cl)cc(Cl)c1)NC12CC3CC(CC(C3)C1)C2,116% (inactive)
10,COC(=O)C(N)CC(C)C (stereo not drawn),101% (inactive)
11,O=C(Nc1ccc(Cl)c(Cl)c1)O/N=C\c1c(Cl)ccc([N+](=O)[O-])c1Cl,-4.77% (active)
12,O=C(/C=C/c1ccc(Cl)cc1)c1ccc(Cl)cc1,97.2% (inactive)
13,O=C(Nc1cccc(Cn2c(=O)[nH]c3ccc(Oc4ncccn4)cc3c2=O)c1)c1cccc(F)c1,74.3% (inactive)
14,CC(=O)c1ccc2c(c1)c1ccccc1n2C,98.4% (inactive)
15,CCC(C)CC(N)O (stereo not drawn),128% (inactive)
16,COc1cc2ncnc(-n3ncc4cc(NC(=O)Nc5ccccc5)ccc43)c2cc1OC,-4.23% (active)
17,O=C(O)CS(=O)c1ccc(Cl)cc1 (stereo not drawn),114% (inactive)
18,O=C1C(=O)c2ccccc2C(O)=C1CCCc1ccc(Oc2ccccc2)cc1,72.5% (inactive)
19,O=C1C(Br)=CC2C1C1C3CCC3C2(Br)C12OCCO2 (stereo not drawn),21.7% (inactive)
20,CC1(C)NC(=S)NC1=O,129% (inactive)

row,SMILES,growth
1,CCCCCCCCCCC1OC(C)CC(C)O1 (stereo not drawn),105% (inactive)
2,O=C1C=C(OCC=C(C(F)(F)F)C(F)(F)F)c2ccccc2C1=O,12.4% (inactive)
3,CCOC1=C(Cl)C(=O)C(OCC)=C(Cl)C1=O,100% (inactive)
4,O=C(NCCO)C(F)(F)F,105% (inactive)
5,Oc1ccc(Br)cc1/C=N/NC(=S)NC12CC3CC(CC(C3)C1)C2,48.2% (inactive)
6,COc1cc(N2C(=O)C=CC2=O)ccc1N1C(=O)C=CC1=O,113% (inactive)
7,c1cc[c]([Bi]([c]2ccccc2)[c]2ccccc2)cc1,116% (inactive)
8,O=C(CN1C(=O)NC(c2ccccc2)(c2ccccc2)C1=O)c1ccc(N2CCCC2)cc1,91.1% (inactive)
9,CC(O)CN(CCO)CCN(CCO)CC(C)O (stereo not drawn),114% (inactive)
10,CNc1ccc(Nc2ccc(S(=O)(=O)O)cc2)c2c1C(=O)c1ccccc1C2=O,130% (inactive)
11,Cc1ccc(S(=O)(=O)NC(CCC(=O)Nc2ccccc2)C(=O)Nc2ccccc2)cc1 (stereo not drawn),-39.6% (active)
12,COC1(OC)N=C(N)C2(C#N)C3(C(=O)Nc4ccccc43)C12C#N (stereo not drawn),83.5% (inactive)
13,Cn1c2ccccc2c2ccccc21,99.4% (inactive)
14,Oc1ccc([S+](c2ccc(O)cc2)c2ccc(O)cc2)cc1,117% (inactive)
15,Nc1cc(N)c2nc(-c3ccccc3)c(NCCc3ccc(Cl)c(Cl)c3)nc2c1,-62.7% (active)
16,COC(=O)Nc1nc2ccc(C(=O)c3ccccc3N(C)C3COC3)cc2[nH]1,24.2% (inactive)
17,CCOP1(=O)CC(C)=C(Cl)C(P(=O)(O)O)C1 (stereo not drawn),109% (inactive)
18,CCCCCCCCC1OC1CCCCCCCC(=O)O (stereo not drawn),103% (inactive)
19,CC(O)CN(CC(C)O)N(CC(C)O)CC(C)O (stereo not drawn),121% (inactive)

# System: SN12C renal
# Test: as above
# Conditions: 10 µM unless noted
row,SMILES,growth
1,CC(C)(CNC1CCCCC1)OC(=O)c1ccccc1,95.1% (inactive)
2,COC(=O)c1ccc2[nH]c(O)c(C(=Nc3ccc(N(C)C(=O)CN4CCN(C)CC4)cc3)c3ccc4c(c3)OCO4)c2c1,10.9% (inactive)
3,O=C(/C=C\c1ccc(NCc2ccc(C(=O)O)cc2)cc1)CCl,79.7% (inactive)
4,CCCCCCC(C)N(CC(C)(C)O)C(=O)c1ccc([N+](=O)[O-])cc1 (stereo not drawn),104% (inactive)
5,C=CN(C)S(C)(=O)=O,42.5% (inactive)
6,CCCCCCC(C(=O)OCC)(C(=O)OCC)C1CCCCCC1,101% (inactive)
7,CCOC(=O)NC1=NCC(C)(C)S1,93.8% (inactive)
8,Cc1ccc2c(c1)C(=O)CCS2,101% (inactive)
9,S=C(N/N=C/c1cc(Cl)cc(Cl)c1)NC12CC3CC(CC(C3)C1)C2,88.6% (inactive)
10,COC(=O)C(N)CC(C)C (stereo not drawn),17.6% (inactive)
11,O=C(Nc1ccc(Cl)c(Cl)c1)O/N=C\c1c(Cl)ccc([N+](=O)[O-])c1Cl,-52.4% (active)
12,O=C(/C=C/c1ccc(Cl)cc1)c1ccc(Cl)cc1,102% (inactive)
13,O=C(Nc1cccc(Cn2c(=O)[nH]c3ccc(Oc4ncccn4)cc3c2=O)c1)c1cccc(F)c1,78% (inactive)
14,CC(=O)c1ccc2c(c1)c1ccccc1n2C,92.1% (inactive)
15,CCC(C)CC(N)O (stereo not drawn),109% (inactive)
16,COc1cc2ncnc(-n3ncc4cc(NC(=O)Nc5ccccc5)ccc43)c2cc1OC,3.79% (active)
17,O=C(O)CS(=O)c1ccc(Cl)cc1 (stereo not drawn),104% (inactive)
18,O=C1C(=O)c2ccccc2C(O)=C1CCCc1ccc(Oc2ccccc2)cc1,77.8% (inactive)
19,O=C1C(Br)=CC2C1C1C3CCC3C2(Br)C12OCCO2 (stereo not drawn),41.8% (inactive)
20,CC1(C)NC(=S)NC1=O,105% (inactive)

row,SMILES,growth
1,CCCCCCCCCCC1OC(C)CC(C)O1 (stereo not drawn),103% (inactive)
2,O=C1C=C(OCC=C(C(F)(F)F)C(F)(F)F)c2ccccc2C1=O,-15.1% (active)
3,CCOC1=C(Cl)C(=O)C(OCC)=C(Cl)C1=O,98.8% (inactive)
4,O=C(NCCO)C(F)(F)F,102% (inactive)
5,Oc1ccc(Br)cc1/C=N/NC(=S)NC12CC3CC(CC(C3)C1)C2,20.1% (inactive)
6,COc1cc(N2C(=O)C=CC2=O)ccc1N1C(=O)C=CC1=O,105% (inactive)
7,c1cc[c]([Bi]([c]2ccccc2)[c]2ccccc2)cc1,97.1% (inactive)
8,O=C(CN1C(=O)NC(c2ccccc2)(c2ccccc2)C1=O)c1ccc(N2CCCC2)cc1,103% (inactive)
9,CC(O)CN(CCO)CCN(CCO)CC(C)O (stereo not drawn),104% (inactive)
10,CNc1ccc(Nc2ccc(S(=O)(=O)O)cc2)c2c1C(=O)c1ccccc1C2=O,92.8% (inactive)
11,Cc1ccc(S(=O)(=O)NC(CCC(=O)Nc2ccccc2)C(=O)Nc2ccccc2)cc1 (stereo not drawn),3.91% (active)
12,COC1(OC)N=C(N)C2(C#N)C3(C(=O)Nc4ccccc43)C12C#N (stereo not drawn),93.8% (inactive)
13,Cn1c2ccccc2c2ccccc21,107% (inactive)
14,Oc1ccc([S+](c2ccc(O)cc2)c2ccc(O)cc2)cc1,95.2% (inactive)
15,Nc1cc(N)c2nc(-c3ccccc3)c(NCCc3ccc(Cl)c(Cl)c3)nc2c1,-96.6% (active)
16,COC(=O)Nc1nc2ccc(C(=O)c3ccccc3N(C)C3COC3)cc2[nH]1,44.1% (inactive)
17,CCOP1(=O)CC(C)=C(Cl)C(P(=O)(O)O)C1 (stereo not drawn),99.3% (inactive)
18,CCCCCCCCC1OC1CCCCCCCC(=O)O (stereo not drawn),94.5% (inactive)
19,CC(O)CN(CC(C)O)N(CC(C)O)CC(C)O (stereo not drawn),107% (inactive)
